Data as given in PubChem BioAssay (NCATS).
Where “and” joins values, the source holds several entries; their conditions need not be identical. Equal entries are not always repeated. Inconclusive results are not listed. Some compounds were tested as several samples or in several runs, with calls that do not always agree. Calls of active or inactive are those of the source. Calls come from the whole dose curve; as a rule, active = well fitted curve in the direction sought with a large enough effect; inconclusive = small, poorly fitted or top-dose-only effect, or another doubt; inactive = no such curve, though single readings can be large; an effect the other way counts as inactive or inconclusive.

Tests used:
HaCat [1] = assay: Cytotoxic Profiling of Annotated Libraries Using Quantitative High-Throughput Screening (AID 1296008); conditions: Five cell lines viability, CellTiter-Glo ATP luminescence, 48-72 h; max response: stronger effect = lower value; note: nearly all actives have a fitted effect of over 60% in size
Method in brief: (§1)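 Cytotoxicity was measured as CellTiter-Glo ATP luminescence, read after 10 min at room temperature. Compound treatment of the cells lasted 48 or 72 hr at 37 degrees Celsius in a qHTS format.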

KB-3-1 = assay: as above; conditions: Five cell lines viability, CellTiter-Glo ATP luminescence, 48-72 h; max response: stronger effect = lower value
Method in brief: as §1

NIH3T3 [2] = assay: as above; conditions: Five cell lines viability, CellTiter-Glo ATP luminescence, 48-72 h; max response: stronger effect = lower value
Method in brief: as §1

HACAT [3] = assay: qHTS assay to identify novel small-molecules to repurpose for Merkel cell carcinoma treatment (AID 1296009); conditions: MCC and control cell lines, CellTiter-Glo viability, 72 h; series mostly up to 44.8 µM; note: nearly all actives have a fitted effect of over 60% in size
Method in brief: (§2)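 After compound transfer in DMSO, plates were kept 72 hr at 37 degree celsius. Luminescent ATP signal from CellTiter-Glo served as viability measure, normalized against DMSO and no-cell controls.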

MCC-13 = assay: as above; conditions: MCC and control cell lines, CellTiter-Glo viability, 72 h; series mostly up to 46 µM
Method in brief: as §2

MKL-1 = assay: as above; conditions: MCC and control cell lines, CellTiter-Glo viability, 72 h; series mostly up to 46 µM
Method in brief: as §2

MKL-2 = assay: as above; conditions: MCC and control cell lines, CellTiter-Glo viability, 72 h; series mostly up to 46 µM
Method in brief: as §2

UISO = assay: as above; conditions: MCC and control cell lines, CellTiter-Glo viability, 72 h; series mostly up to 46 µM
Method in brief: as §2

WaGa = assay: as above; conditions: MCC and control cell lines, CellTiter-Glo viability, 72 h; series mostly up to 46 µM
Method in brief: as §2

HEK293 = assay: Cytotoxic Profiling of Annotated Libraries Using Quantitative High-Throughput Screening (AID 1296008); conditions: Five cell lines viability, CellTiter-Glo ATP luminescence, 48-72 h; max response: stronger effect = lower value; note: nearly all actives have a fitted effect of over 60% in size
Method in brief: as §1

HeLa = assay: Primary qHTS to identify gynecologic anti-cancer compounds using libraries of approved drugs and bioactive compounds (AID 1345084); conditions: Gynecologic cancer cell panel viability, ATPlite luminescence, 48 h; series mostly up to 57.5 µM; note: nearly all actives have a fitted effect of over 55% in size
Method in brief: (§3)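 Cells, 1,000 per well, were allowed to settle for 16 h at 37 C before compound addition. Five concentrations were tested for 48 h, and viability was read by ATPlite luminescence after 15 min at room temperature.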

JEG-3 = assay: as above; conditions: Gynecologic cancer cell panel viability, ATPlite luminescence, 48 h; series mostly up to 57.5 µM
Method in brief: as §3

C33A = assay: as above; conditions: Gynecologic cancer cell panel viability, ATPlite luminescence, 48 h; series mostly up to 57.5 µM
Method in brief: as §3

CASKI = assay: as above; conditions: Gynecologic cancer cell panel viability, ATPlite luminescence, 48 h; series mostly up to 57.5 µM
Method in brief: as §3

MCC-26 = assay: qHTS assay to identify novel small-molecules to repurpose for Merkel cell carcinoma treatment (AID 1296009); conditions: MCC and control cell lines, CellTiter-Glo viability, 72 h; series mostly up to 46 µM; note: nearly all actives have a fitted effect of over 60% in size
Method in brief: as §2

Hek293T [4] = assay: Primary qHTS to identify gynecologic anti-cancer compounds using libraries of approved drugs and bioactive compounds (AID 1345084); conditions: Gynecologic cancer cell panel viability, ATPlite luminescence, 48 h, control line for the selectivity index; series mostly up to 57.5 µM; note: nearly all actives have a fitted effect of over 55% in size
Method in brief: as §3

HEK293T [5] = assay: qHTS assay to identify novel small-molecules to repurpose for Merkel cell carcinoma treatment (AID 1296009); conditions: MCC and control cell lines, CellTiter-Glo viability, 72 h; at 44.8 µM (top of the series) unless noted; note: nearly all actives have a fitted effect of over 60% in size
Method in brief: as §2

NIH3T3 [6] = assay: as above; conditions: MCC and control cell lines, CellTiter-Glo viability, 72 h; at 44.8 µM (top of the series) unless noted
Method in brief: as §2

Es-2 = assay: Primary qHTS to identify gynecologic anti-cancer compounds using libraries of approved drugs and bioactive compounds (AID 1345084); conditions: Gynecologic cancer cell panel viability, ATPlite luminescence, 48 h; series mostly up to 57.5 µM; note: nearly all actives have a fitted effect of over 55% in size
Method in brief: as §3

CAOV3 = assay: as above; conditions: Gynecologic cancer cell panel viability, ATPlite luminescence, 48 h; series mostly up to 57.5 µM
Method in brief: as §3
% is set by controls: 0 for no effect and ±100 for the full control effect; potency is the fitted concentration of half-maximal effect.

COc1ccc(CC2SC(=O)NC2=O)cc1C(=O)NCc1ccc(C(F)(F)F)cc1 (stereo not given)
inactive: outcome (HaCat [1]) | max response (KB-3-1) -9.05% | max response (NIH3T3 [2]) 2.55% | Potency (HACAT [3]) | Potency (MCC-13) | Potency (MKL-1) | Potency (MKL-2) | Potency (UISO) | Potency (WaGa)

Nc1nc(Nc2ccc(S(N)(=O)=O)cc2)nn1C(=O)c1c(F)cccc1F
inactive: Potency (JEG-3)
active: Potency (HEK293) 5.9 µM and 2.59 µM | Potency (KB-3-1) 3.26 µM | Potency (NIH3T3 [2]) 10.5 µM and 11.6 µM | Potency (UISO) 13.2 µM | Potency (HeLa) 22.4 µM

COc1cccc2c(NCc3ccccc3)nc(-n3c(N)nc4ccccc43)nc12
inactive: max response (KB-3-1) -11.5%
active: Potency (HEK293) 7.43 µM and 11.6 µM | Potency (NIH3T3 [2]) 10.5 µM | Potency (MKL-1) 9.35 µM | Potency (MKL-2) 4.69 µM | Potency (UISO) 6.62 µM | Potency (WaGa) 9.35 µM | Potency (C33A) 28.2 µM | Potency (CASKI) 25.1 µM | Potency (HeLa) 25.1 µM

OCc1ccc(-c2ccc(-c3ccc(CO)s3)o2)s1
active: Potency (KB-3-1) 2.82 µM | Potency (Hek293T [4]) 1.41 µM
inactive: max response (HaCat [1]) 4.62% | outcome (HaCat [1]) | max response (KB-3-1) -70.8% | max response (NIH3T3 [2]) -23.8% | Potency (HACAT [3]) | Potency (MCC-26) | Potency (C33A) | Potency (HeLa) | Potency (JEG-3)

Cc1ccc(NC(=O)C2(c3ccc4c(c3)OC(F)(F)O4)CC2)nc1-c1cccc(C(=O)O)c1
active: Potency (HaCat [1]) 0.418 µM | Potency (KB-3-1) 0.0526 µM | Potency (NIH3T3 [2]) 0.0935 µM | Potency (MCC-13) 1.18 µM | Potency (MCC-26) 0.833 µM | Potency (MKL-2) 0.0264 µM
inactive: max response (HaCat [1]) -0.152% | outcome (KB-3-1) | outcome (NIH3T3 [2]) | outcome (HEK293T [5]) | outcome (NIH3T3 [6]) | Potency (C33A) | Potency (CASKI) | Potency (Es-2) | Potency (HeLa) | Potency (Hek293T [4]) | Potency (JEG-3)

Cc1cn2c(-c3cn[nH]c3)cnc2c(Nc2ccc(C(=O)N3CCNCC3)cc2F)n1
active: Potency (HEK293) 16.4 µM
inactive: Potency (MCC-13) | Potency (MCC-26) | Potency (MKL-1) | Potency (MKL-2) | Potency (WaGa) | Potency (C33A) | Potency (CASKI) | Potency (Es-2) | Potency (Hek293T [4]) | Potency (JEG-3)

Cc1cc(Nc2cc(NC(=O)c3c(Cl)cccc3Cl)ccn2)nc(N)n1
active: Potency (HEK293) 0.935 µM | Potency (KB-3-1) 0.418 µM | Potency (NIH3T3 [2]) 3.72 µM | Potency (MCC-26) 26.4 µM | Potency (UISO) 1.18 µM | Potency (WaGa) 2.35 µM

Cn1cc(-c2[nH]c3cc(NC(=O)[C@H](N)C4CCCCC4)cc4c3c2C=NNC4=O)cn1
inactive: max response (HaCat [1]) -8.38% | Potency (CASKI) | Potency (JEG-3)
active: Potency (KB-3-1) 5.9 µM and 4.11 µM | Potency (NIH3T3 [2]) 14.8 µM | Potency (UISO) 0.418 µM | Potency (WaGa) 2.64 µM

C=C1C(=CC=C2CCCC3(C)[C@@H]([C@H](C)C=CC=CC(O)(CC)CC)CC[C@@H]23)C[C@@H](O)C[C@@H]1O (stereo not given in full)
active: Potency (MKL-2) 14.8 µM | Potency (WaGa) 11.8 µM
inactive: outcome (HaCat [1]) | outcome (KB-3-1) | Potency (HACAT [3]) | Potency (MCC-13) | Potency (MKL-1) | Potency (UISO)

COC(=O)c1ccc2c(C(=Nc3ccc(N(C)C(=O)CN4CCN(C)CC4)cc3)c3ccccc3)c(O)[nH]c2c1
inactive: Potency (C33A) | Potency (CASKI) | Potency (Es-2) | Potency (Hek293T [4]) | Potency (JEG-3)

C=C1C(=CC=C2CCC[C@]3(C)[C@@H]([C@H](C)C=C[C@H](C)C(C)C)CC[C@@H]23)C[C@@H](O)C[C@@H]1O
inactive: outcome (HaCat [1]) | outcome (KB-3-1) | Potency (HACAT [3])
active: Potency (MCC-26) 14.8 µM | Potency (MKL-1) 1.18 µM | Potency (MKL-2) 0.332 µM | Potency (UISO) 8.33 µM | Potency (WaGa) 0.118 µM

CCCCN1CCC(CNC(=O)c2c3n(c4ccccc24)CCCO3)CC1
inactive: Potency (MCC-13)

Cc1cn(-c2cc(NC(=O)c3ccc(C)c(Nc4nccc(-c5cccnc5)n4)c3)cc(C(F)(F)F)c2)cn1
inactive: Potency (C33A) | Potency (CASKI) | Potency (Es-2) | Potency (HeLa) | Potency (Hek293T [4]) | Potency (JEG-3)

COc1cc(=C2C=c3ccccc3=N2)[nH]c1=Cc1[nH]c(C)cc1C
active: Potency (HaCat [1]) 20.9 µM | Potency (KB-3-1) 3.72 µM | Potency (NIH3T3 [2]) 18.7 µM | Potency (UISO) 13.2 µM | Potency (WaGa) 23.5 µM

Fc1cc(-c2cccc3ncc(-c4cnn(C5CCNCC5)c4)nc23)cc(F)c1CN1CCOCC1
active: Potency (CAOV3) 31.6 µM
inactive: Potency (HeLa) | Potency (Hek293T [4])

CCc1cc2c(cc1N1CCC(N3CCOCC3)CC1)C(C)(C)c1[nH]c3cc(C#N)ccc3c1C2=O
inactive: max response (HaCat [1]) -16.1% and -0.553% | max response (KB-3-1) -32% and 1.82% | max response (NIH3T3 [2]) -45.1% and -2.9% | Potency (MCC-13) | Potency (MCC-26) | Potency (MKL-1) | Potency (UISO) | Potency (WaGa) | Potency (C33A) | Potency (CAOV3) | Potency (CASKI) | Potency (Es-2) | Potency (HeLa) | Potency (Hek293T [4]) | Potency (JEG-3)

Cc1ccc(C(=O)Nc2cccc(C(F)(F)F)c2)cc1-c1ccc2nc(NCCN3CCOCC3)ncc2c1
inactive: Potency (MKL-2) | Potency (WaGa) | Potency (Hek293T [4])
active: Potency (HaCat [1]) 6.51 µM | Potency (KB-3-1) 16.6 µM | Potency (NIH3T3 [2]) 10.5 µM and 18.4 µM | Potency (MCC-13) 11.8 µM | Potency (MCC-26) 18.7 µM | Potency (CAOV3) 22.4 µM | Potency (CASKI) 14.1 µM | Potency (Es-2) 11.2 µM | Potency (HeLa) 11.2 µM
